Our source for the SARS-CoV-2 infection rate values is the supplement of paper PMC13380429.

The assay has as its system Vero E6 infected with SARS-CoV-2. Put plainly: SARS-CoV-2 infection rate relative to infected DMSO; higher = more infection, active = 60 or less. Particulars: 24 h.
Turning to `O=C(O)Cc1cccc(OCCCN(Cc2cccc(C(F)(F)F)c2Cl)CC(c2ccccc2)c2ccccc2)c1` (10 µM), the SARS-CoV-2 infection rate was 102% (inactive). Then `c1cnc(SCc2cccnc2)nc1` [tasuldine] (10 µM), with 99.5% (inactive); and `CCCCn1c(=O)c2[nH]c(C34CC5CC(CC3C5)C4)nc2n(CCCO)c1=O` (10 µM), with 100% (inactive). Then `Oc1cc(O)c2c(c1)O[C@H](c1ccc(O)c(O)c1)[C@@H](O)C2` [cianidanol] (10 µM), with 110% (inactive). Take `COc1ccc2cc1Oc1ccc(cc1)C[C@H]1c3c(cc4c(c3Oc3cc5c(cc3OC)CCN(C)[C@@H]5C2)OCO4)CCN1C` [cepharanthine] (10 µM): the SARS-CoV-2 infection rate is 77.5% (inactive). Then `CCOC(=O)[C@@H](N)Cc1ccc(O)c(O)c1` [etilevodopa] (10 µM), with 110% (inactive); and `NCCc1cc[nH]n1` [betazole] (10 µM), with 105% (inactive); and `Cc1cccn2c(=O)c(-c3nnn[nH]3)cnc12` [pemirolast] (10 µM), with 94.5% (inactive). The figure for `CCCCNc1ncc2c(-c3ccc(CN4CCN(C)CC4)cc3)cn([C@H]3CC[C@H](O)CC3)c2n1` (10 µM) is 119% (inactive). The figure for `Cc1cccc(C)c1NC(=O)[C@@H](C)N` [tocainide] (10 µM) is 109% (inactive); for `CC(C)(O)c1coc(S(=O)(=O)NC(=O)Nc2c3c(cc4c2CCC4)CCC3)c1` (10 µM) it is 93.5% (inactive); for `C[C@H](Cc1ccc(O)c(O)c1)[C@@H](C)Cc1ccc(O)c(O)c1` [masoprocol] (10 µM) it is 90% (inactive).
